High-throughput results: PubChem BioAssay, several laboratories
Only a selection was taken, and hits are over-represented in it overall.
GIRK2 activator = Activators of human GIRK2-containing channels; activation (% efficacy), % for hits at 37.5 µM; HEK293 GIRK2/NPY4 cells, thallium flux fluorescence; 34,000 tested, under 10 active; AID 1259324;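 active = primary screen hit, no activity in plain HEK293 cells, and in GIRK2-only cells above 5% efficacy rising with concentration; inactive = the rest, including fluorescent compounds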;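 also: efficacy is normalized control-subtracted fluorescence 15 s after thallium addition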
AMPAR-TARP mod = GluA2-stargazin AMPA receptor complex modulation; O88602+P19491; HEK293 GluA2+stargazin, membrane potential dye (FDSS), glutamate EC50; hits were called plate by plate, in both directions; calls only at 30 µM; 40,000 tested, 3.5% active; AID 1259245;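 active = any of four per-well response measures lying three or more SD from its plate-wide compound average, in either direction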
Target sequence (O88602 whole entry, looked up): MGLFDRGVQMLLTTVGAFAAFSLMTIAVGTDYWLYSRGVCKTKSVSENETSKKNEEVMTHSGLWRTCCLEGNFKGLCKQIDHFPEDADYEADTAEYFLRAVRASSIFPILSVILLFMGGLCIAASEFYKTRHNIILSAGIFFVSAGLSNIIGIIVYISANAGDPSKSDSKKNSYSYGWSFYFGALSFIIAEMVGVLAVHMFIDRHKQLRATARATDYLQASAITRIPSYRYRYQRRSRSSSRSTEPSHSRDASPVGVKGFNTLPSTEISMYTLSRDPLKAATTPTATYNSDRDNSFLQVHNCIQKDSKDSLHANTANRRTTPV
Target sequence (P19491 whole entry, looked up): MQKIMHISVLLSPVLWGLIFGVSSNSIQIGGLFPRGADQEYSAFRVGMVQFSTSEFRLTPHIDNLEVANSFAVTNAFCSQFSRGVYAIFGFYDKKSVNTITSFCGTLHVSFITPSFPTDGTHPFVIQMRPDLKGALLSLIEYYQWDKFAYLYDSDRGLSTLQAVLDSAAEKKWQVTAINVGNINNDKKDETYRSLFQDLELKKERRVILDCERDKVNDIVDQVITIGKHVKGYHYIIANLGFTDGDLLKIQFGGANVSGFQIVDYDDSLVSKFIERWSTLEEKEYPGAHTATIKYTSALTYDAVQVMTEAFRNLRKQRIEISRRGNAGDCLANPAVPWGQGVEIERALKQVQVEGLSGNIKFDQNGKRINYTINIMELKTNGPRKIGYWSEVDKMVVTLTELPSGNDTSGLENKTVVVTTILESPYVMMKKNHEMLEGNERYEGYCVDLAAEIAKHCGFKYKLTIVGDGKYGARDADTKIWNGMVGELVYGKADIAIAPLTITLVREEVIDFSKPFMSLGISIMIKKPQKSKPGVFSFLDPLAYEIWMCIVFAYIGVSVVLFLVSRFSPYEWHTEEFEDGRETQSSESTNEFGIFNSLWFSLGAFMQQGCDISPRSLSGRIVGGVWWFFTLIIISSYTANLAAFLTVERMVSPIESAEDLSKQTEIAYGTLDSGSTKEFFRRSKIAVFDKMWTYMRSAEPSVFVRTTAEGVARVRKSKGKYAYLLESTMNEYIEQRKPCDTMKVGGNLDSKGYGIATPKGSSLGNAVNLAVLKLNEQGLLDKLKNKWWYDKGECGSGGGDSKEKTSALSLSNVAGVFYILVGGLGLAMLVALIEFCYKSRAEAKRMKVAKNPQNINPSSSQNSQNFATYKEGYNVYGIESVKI
Calls only; i = inactive; nt = no result given; + = active, no number.

SMILES | GIRK2 activator | AMPAR-TARP mod
COC(=O)c1ccc(NC(=O)c2cc(=O)c(OC)co2)cc1 | i | i
COC(=O)N1CCC(CNC(=O)c2cccc(N(C)C)c2)CC1 | i | i
O=C(c1cc2ccccc2o1)N1CCC(CNS(=O)(=O)c2ccc3c(c2)OCCO3)CC1 | i | i
O=C(Cn1cnc(-c2cccs2)cc1=O)NCCOc1ccc(-c2ccco2)nn1 | i | +
COc1ccc(NC(=O)c2cc(=O)c(OC)co2)c(OC)c1 | i | +
Cc1nn(C(C)(C)C)c(OC(=O)C2CCCCC2)c1Sc1ccccc1[N+](=O)[O-] | nt | i
COc1ccc(-n2nnc(C(=O)OCc3nc(-c4cc(OC)c(OC)c(OC)c4)oc3C)c2C)cc1 | nt | i
Cc1oc(-c2cc(Cl)ccc2Cl)cc1C(=O)N1CCOCC1 | i | i
COc1ccc(Cl)cc1S(=O)(=O)NCCOc1ccc(-c2ccccc2)nn1 | i | i
CN1CCN(c2nc3c(c(=O)[nH]c(=O)n3C)n2CC(=O)c2ccc([N+](=O)[O-])cc2)CC1 | nt | +
COCC(C)(O)CNC(=O)c1ccccc1C(F)(F)F (stereo not given) | i | i
COc1ccc(-c2c(NC(=O)c3cccs3)sc3ccccc3c2=O)cc1 | i | i
O=C(CCc1ccccc1)NCCn1ncc2c(N3CCCC3)ncnc21 | i | i
Cc1cc2c(cc1C)NC(CC(=O)NCC(C)C)C(=O)N2 (stereo not given) | nt | i
COc1cccc(OCCN2CCN(C(=O)c3cc4cc(Cl)cc(Cl)c4oc3=O)CC2)c1 | nt | i
COc1ccc(C(=O)Nc2ccc([N+](=O)[O-])cn2)cc1OC | nt | +
CCOc1ccc(-c2ccc(OCCNS(=O)(=O)c3ccccc3)nn2)cc1 | i | i
COc1ccc(CCNC(=O)c2nn(-c3ccc(F)cc3)cc2OC)cc1OC | i | i
CC(=O)N1CCc2c(sc(NC(=O)c3ccn(C)n3)c2-c2nc3ccccc3s2)C1 | nt | i
O=C(Nc1nc2ncccc2cc1-c1ccccc1)C1CCCC1 | i | i
O=[N+]([O-])c1ccc(C2=NCCN2)cc1 | nt | +
O=[N+]([O-])c1ccc(NS(=O)(=O)c2ccc3ccccc3c2)cc1 | nt | +
CN1C(=O)NC2(CCN(CC(=O)Nc3ccccc3C(F)(F)F)CC2)C1=O | nt | i
Cn1nnc2c(N3CCN(C(=O)c4cc5ccccc5oc4=O)CC3)ncnc21 | i | i
O=C(NCc1cccs1)C(=O)N1CCC(Cc2ccccc2)CC1 | i | i
SMILES | GIRK2 activator | AMPAR-TARP mod
COc1cc(-c2c(NC(=O)c3ccco3)sc3ccccc3c2=O)cc(OC)c1OC | i | +
CCS(=O)(=O)N1CCCc2cc(NC(=O)Nc3cc(Cl)ccc3OC)ccc21 | i | +
O=C(COc1ccc(C(=O)c2ccccc2)cc1)NCCn1nc(-c2ccc(Cl)cc2)ccc1=O | i | +
O=C(Cc1cccc2ccccc12)NCC1CCN(c2ncccn2)CC1 | i | i
CS(=O)(=O)c1ccc(CC(=O)N2CCN(c3nc4c(Cl)cccc4s3)CC2)cc1 | nt | i
COC(=O)Nc1ccc(S(=O)(=O)N2CCCC(C(=O)Nc3cccc(C(F)(F)F)c3)C2)cc1 (stereo not given) | nt | i
COc1cc(-c2nc(COC(=O)c3nnn(-c4ccc(Cl)cc4)c3C)c(C)o2)cc(OC)c1OC | nt | i
CC1CCCCN1c1ccc(N2CCN(C(=O)/C=C/c3ccccc3)CC2)nn1 (stereo not given) | i | i
CCOc1cn(-c2ccc(F)cc2)nc1C(=O)N1c2ccccc2CC1C (stereo not given) | i | +
O=C(CCCCn1c(=O)c2ccccc2n(CC(=O)NC2CCCCC2)c1=O)NCc1cccs1 | i | +
Cc1cc(=O)[nH]c(-n2nc(-c3ccco3)cc2NC(=O)C2CC2)n1 | i | +
CCOc1ccc(OCCNC(=O)c2ccc([N+](=O)[O-])cc2)cc1 | i | +
Cc1cccc(Nc2ccc(N3CCN(C(=O)C4CCC(=O)N4)CC3)nn2)n1 (stereo not given) | i | +
CCOC(=O)c1ccc(S(=O)(=O)NCCOc2ccc(-c3ccccc3)nn2)cc1 | i | +
Cn1cccc1C(CNC(=O)c1c(F)cccc1Cl)N1CCOCC1 (stereo not given) | i | i
O=C(NCc1ccccc1Cl)C(=O)NCC1CCN(C(=O)COc2ccccc2)CC1 | i | i
NC(=O)c1ccsc1NC(=O)C1CCN(S(=O)(=O)c2ccc(Cl)cc2)CC1 | i | +
CN1C(=O)Cc2cc(NC(=O)/C=C/c3ccccc3)ccc21 | i | +
Cn1c(=O)c2c(nc3n2CC(c2ccc(F)cc2)=NN3CC(=O)O)n(C)c1=O | nt | i
Cn1c(C2CC(=O)N(CCc3ccccc3)C2)nc2ccccc21 (stereo not given) | nt | i
CCCCN1CC(c2nc3ccccc3n2Cc2c(F)cccc2Cl)CC1=O (stereo not given) | nt | +
COc1cc([N+](=O)[O-])ccc1NC(=O)c1ccc(=O)n(Cc2ccccc2)c1 | i | +
COCC(=O)Nc1cc(-c2ccco2)nn1-c1nc(C)cc(=O)[nH]1 | i | i
CC(O)(CNS(C)(=O)=O)c1ccccc1 (stereo not given) | i | nt
COc1ccc(N2CCN(C(CNS(=O)(=O)c3ccc(OC)cc3)c3cccnc3)CC2)cc1 (stereo not given) | nt | i
SMILES | GIRK2 activator | AMPAR-TARP mod
O=C(Nc1nc2ccc(Cl)cc2s1)C1CCCN(c2cc(-n3cccn3)ncn2)C1 (stereo not given) | i | i
CC12CCC(C(=O)Nc3ccccc3N3CCOCC3)(CC1=O)C2(C)C (stereo not given) | i | i
Cc1ccc(Cl)cc1NC(=O)C(=O)NCC1CCN(Cc2ccccc2)CC1 | i | i
O=C(Nc1cccc(Cl)c1)Nc1cccc(-c2cnc3n2CCC3)c1 | i | i
Cc1cc(C)cc(OCC(O)CN2CCN(Cc3ccc4c(c3)OCO4)CC2)c1 (stereo not given) | nt | i
COc1ccccc1NC(=O)CN1CCC(c2nnc(C3CC3)o2)CC1 | i | i
COC(=O)c1ccc2nc(NC(=O)C3CCCCC3)sc2c1 | i | i
Cc1cc(N2CCC(Cc3ccccc3)CC2)nc(-n2cc([N+](=O)[O-])cn2)n1 | i | i
CC12CCC(C(=O)Nc3ccccc3-n3cccc3)(CC1=O)C2(C)C (stereo not given) | nt | +
COc1cccc(C(CNC(=O)Nc2ccccc2)N2CCOCC2)c1 (stereo not given) | i | i
COc1ccc(S(=O)(=O)N2CCN(c3ccc(Nc4ccncc4)nn3)CC2)cc1 | i | +
CCOC(=O)C1CCN(C(=O)Cc2csc(Nc3cccc(C(F)(F)F)c3)n2)CC1 | i | +
CC(=O)Cn1c(=O)c2c(nc3n(C4CCCC4)c(C)c(C)n23)n(C)c1=O | nt | i
O=C(Nc1nc(C(=O)N2CCc3ccccc3C2)co1)c1ccco1 | i | +
c1ccn2cc(C34CC5CC(CC(C5)C3)C4)nc2c1 | nt | +
Cc1ccc(S(=O)(=O)N2CCC(C(=O)Nc3c(C(N)=O)oc4ccccc34)CC2)cc1 | i | i
Cc1cc(C(=O)Nc2ccc3c(c2)OCC(C)(C)C(=O)N3C)c(C)o1 | i | i
COc1ccc(CC(=O)Nc2cccc(-c3ccc(=O)n(C)n3)c2)cc1 | i | i
c1ncn(CC2CCNCC2)n1 | i | i
O=C(NCc1cccc2ccccc12)N(CCc1ccccc1)Cc1ccccn1 | i | +
COc1ccccc1C1(C(=O)N2CCC(c3cccs3)CC2)CCOCC1 | i | +
CC(=O)CC1(O)C(=O)N(CCOc2cccc3ccccc23)c2ccccc21 (stereo not given) | nt | i
